The entries come from a sample that favours hits as a whole.
Dicer inh – inhibitors of Dicer pre-microRNA processing, primary screen, biochemical, cat-ELCCA, chemiluminescence; z-score at 25 µM; AID 1347074, 2019; 6% of 47,000 active; cat-ELCCA pre-miR-21 Dicer processing; stronger effect = higher value; Endoribonuclease Dicer (Homo sapiens), Q9UPY3; in the data active means z-score above about 3, passing the limit was not always enough;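 further: plate controls were vehicle for no effect and no enzyme for full effect; higher signal means more uncleaved substrate so more Dicer inhibition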
Numbers without * were called inactive.

SMILES	Dicer inh
O=C(Cn1nnc2sc3c(c2c1=O)CCCC3)Nc1ccc(F)c(Cl)c1	3.56*
CCOc1ccc(N2C(=O)CC(NC3CCN(c4ccc(S(=O)(=O)CC)cc4)CC3)C2=O)cc1 (centres undefined)	0.24
CN1CCN(C(=O)Oc2ccccc2)CC1	3.81*
Clc1ccc(C2=NN3C(C2)c2ccccc2OC3c2cccnc2)cc1 (centres undefined)	6.05*
Cc1cc(-c2noc(COc3cccc(Cl)c3)n2)c2ccccc2n1	-0.29
CCOC(=O)c1c(C)nn(-c2ccc([N+](=O)[O-])cc2)c1C	-0.28
CC1=CC(C)(C)N(C(=O)Nc2ccccc2)c2c(C)cc(C)cc21	1.5
Cc1ccccc1CO/N=C\c1[nH]ncc1Br	0.24
Clc1ccc(C2=NN3COc4ccccc4C3C2)cc1 (centres undefined)	2.08
CCOc1ccc(N2C(=O)C3C(c4ccc(C)cc4)OC4(C(=O)c5ccccc5C4=O)C3C2=O)cc1 (centres undefined)	3.39*
COCc1[nH]nc2c1C(c1cccc(Br)c1)C(C#N)=C(N)O2 (centres undefined)	-2.57
C=CCSc1nnnn1-c1ccc(OC(=O)C=C(C)C)cc1	-0.89
Cc1ccsc1/C=C/c1cc(C(F)(F)F)[nH]c(=O)n1	1.09
O=C1c2ccccc2C(=O)C1(c1ccccc1)[N+](=O)[O-]	3.08*
CC1(C)CC(=O)c2sc(NC(=O)CCSc3ccccc3)nc2C1	2.49
O=C1OC(c2ccccc2)(c2ccccc2)c2ccccc21	-0.69
CSc1nc2ccccc2n1CCOc1ccc(Cl)cc1	0.23
O=S(=O)(Nc1ccccc1N1CCCCC1)c1ccc(C(F)(F)F)cc1	3.28*
CCN(CC)C(=S)Oc1ccc(Br)cc1C(=O)Nc1ccc(F)c(Cl)c1	0.33
O=C1OC(c2cccnc2Oc2ccc(Cl)cc2)=N/C1=C\c1ccc(Cl)cc1	-0.82
C#CCOC(=O)Nc1ccc(OC)nc1	0.87
CC1=C(C(=O)OCCOC(C)C)C(c2ccc(O)cc2)C2=C(CC(C)(C)CC2=O)N1 (centres undefined)	1.66
CC(C)CNC(=S)NC(=O)c1csc([N+](=O)[O-])c1	1.11
CCOC(=O)C(=CNc1cc(C)no1)C(=O)OCC	-1.32
Cn1c(=O)c2c(c3ccccc31)OC(=O)CC2c1cccc(Br)c1 (centres undefined)	0.4
SMILES	Dicer inh
COc1cccc(-c2nnc(SCc3ccccc3Cl)o2)c1	0.14
O=C1CSC2(C(=O)Nc3ccccc32)N1c1ccccc1 (centres undefined)	-0.52
COCCCn1c(-c2ccc(Cl)cc2)cc(-c2cccs2)c1-c1ccccc1	3.31*
N#C/C(=C\c1ccccc1Sc1ccc(Cl)cc1)S(=O)(=O)c1ccc(Cl)cc1	-1.58
CCN1CCCn2c1nc1c2c(=O)[nH]c(=O)n1C	0.49
COc1c(Cl)cc(Cl)c(OC)c1C(=O)NC(=O)Nc1c(Cl)cc(Cl)cc1Cl	3.16*
COc1ccc(C2c3c(oc4ccccc4c3=O)C(=O)N2c2nc(C)c(C)s2)cc1OC (centres undefined)	0.54
CC1CN(c2nc3ccccc3nc2SCC(=O)NC2CCCC2)CC(C)O1 (centres undefined)	1.74
Cn1c(N/N=C/c2ccc(Br)cc2)nc2c1c(=O)n(Cc1cccc(F)c1)c(=O)n2C	1.57
CC(=O)/C(N=Nc1c(F)cccc1F)=C(\C)O	3.35*
Cc1nc(C)c(C(=O)NNC(=O)c2ccc(C(F)(F)F)cc2)s1	-0.39
CCC1CCCCN1C(=O)CSc1nc(-c2ccco2)cc(C(F)(F)F)n1 (centres undefined)	0.04
Cc1ccc(Cn2nc(C)c(NC(=O)c3cc4n(n3)C(C(F)(F)F)CC(c3ccco3)N4)c2C)cc1 (centres undefined)	0.4
Clc1ccc(-c2cn3cc(Cc4ccccc4)sc3n2)cc1	2.41
Cc1cc2oc3c(c(=O)c2cc1C)C(c1ccc(OCC(N)=O)cc1)N(c1nc(C)c(C)s1)C3=O (centres undefined)	0.33
Cc1ccc(-c2c[nH]c(=S)n2C)cc1	-0.91
O=C(O)c1ccccc1C(=O)OCCO	-0.6
CN(C)CCCOC(=O)c1cc2ccccc2o1	0.59
Cc1ccc2c(c1)CCCN2C(=O)c1scc(S(=O)(=O)c2ccc(Cl)cc2)c1C	-1.74
CC(C)(C)c1ccc(OCC(=N)N)cc1	-2.54
O=C1c2ccccc2S(=O)(=O)N1CCCCCN1C(=O)c2ccccc2S1(=O)=O	0.09
Cc1cccn2c(=O)c(NC(=O)c3ccc(F)cc3)cnc12	0.57
Cn1c(SCc2nc(-c3ccc(Br)cc3)no2)nnc1C1CCCCC1	0.8

Source: PubChem BioAssay (Center for Chemical Genomics, University of Michigan)
